Test results reported in PubChem BioAssay (NCATS).
Records with an inconclusive call do not appear. Unmarked numbers belong to inactive results. Calls of active or inactive are those of the source. Calls come from the whole dose curve; as a rule, active = well fitted cell-killing curve with a large enough effect; inconclusive = small, poorly fitted or top-dose-only effect, or effect the other way; inactive = flat fitted curve, though single readings scatter. Where a SMILES comes first, the peptide text is derived from it. [ ]: non-standard residue; d: D form. Ala(indol-2-yl) = N[C@@H](Cc1cc2ccccc2[nH]1)C(=O)O; Aib = CC(C)(N)C(=O)O

Tested on: JEG-3
Test: Primary qHTS to identify gynecologic anti-cancer compounds using libraries of approved drugs and bioactive compounds (AID 1345084); note: nearly all actives have a fitted effect of over 55% in size
Conditions: Gynecologic cancer cell panel viability, ATPlite luminescence, 48 h; series mostly up to 57.5 µM
Summary of the method: (§1)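 Five-point cytotoxicity, 48 h drug exposure at 37 C, 5% CO2, on cells seeded 16 h beforehand. ATP content read by ATPlite luminescence.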
% is set by controls: 0 for no effect and ±100 for the full control effect; potency is the fitted concentration of half-maximal effect.

Row | SMILES | Potency | activity change, negative = cytotoxicity
1 | c1cncc(OC[C@@H]2CCN2)c1 | inactive | –
2 | C[N@@+]1(CC2CC2)CC[C@]23c4c5ccc(O)c4O[C@H]2C(=O)CC[C@@]3(O)[C@H]1C5 | inactive | –
3 | COc1ccc2c3c([nH]c2c1)C(C=C(C)C)N1C(=O)C2CCCN2C(=O)C1C3 (stereo not drawn) | inactive | –
4 | CC(=O)OC[C@]12C[C@H](OC(=O)CC(C)C)C(C)=C[C@H]1O[C@@H]1[C@H](O)[C@@H](O)[C@@]2(C)[C@]12CO2 | 1580 nM (active) | –
5 | CC(C)(NC(=O)[C@@H](N)Cc1ccc(O)cc1)C(=O)N[C@@H](Cc1cc2ccccc2[nH]1)C(=O)N[C@@H](Cc1ccccc1)C(=O)O (H-Y[Aib][Ala(indol-2-yl)]F-OH) | – | -21.6% [at 11.6 µM]
6 | CC[C@H]1C2CC3[C@@H]4N(C)c5ccccc5[C@]45C[C@@H]([C@H]2[C@H]5O)N3[C@@H]1O | inactive | –
7 | CC(=O)OC[C@]12C[C@H](OC(=O)CC(C)C)C(C)=C[C@H]1O[C@@H]1[C@H](O)[C@@H](OC(C)=O)[C@@]2(C)[C@@]12CO2 | 1000 nM (active) | –
8 | CC1=C[C@H]2O[C@@H]3C[C@H]4OC(=O)/C=C/C=C/C(=O)OCC/C(C)=C/C(=O)OC[C@@]2(CC1)[C@]4(C)[C@]31CO1 | 126 nM (active) | –
9 | C=C(CO)C(=O)O[C@H]1CC(=C)[C@@H]2C[C@H](O)C(=C)[C@@H]2[C@H]2OC(=O)C(=C)[C@@H]21 | inactive | –
10 | CC1CCCC(=O)CCC/C=C/c2cc(O)cc(O)c2C(=O)O1 (stereo not drawn) | inactive | –
11 | O=C(OC[C@H]1O[C@@H](Oc2ccc(O)cc2CO)[C@H](O)[C@@H](O)[C@@H]1O)c1ccccc1 | inactive | –
12 | CC[C@H]1C[C@@H]2CC[C@@H](O2)[C@@H](C)C(=O)O[C@H](CC)C[C@H]2CC[C@H](O2)[C@H](C)C(=O)O[C@@H](C)C[C@@H]2CC[C@@H](O2)[C@@H](C)C(=O)O[C@H](CC)C[C@H]2CC[C@H](O2)[C@H](C)C(=O)O1 | inactive | –
13 | CC(=O)OC[C@]12C[C@H](O)C(C)=C[C@H]1O[C@@H]1[C@H](O)[C@@H](OC(C)=O)[C@@]2(C)[C@]12CO2 | 224 nM (active) | –
14 | C[C@H]1O[C@@H](n2cnc3c(N)ncnc32)C[C@@H]1O | inactive | –
15 | CN(C)c1cc2c(cc1Sc1nc3c(N)nccc3n1CCNCC(C)(C)C)OCO2 | 11200 nM (active) | –

Tested on: OV90
Test: as above
Conditions: Gynecologic cancer cell panel viability, ATPlite luminescence, 48 h; series mostly up to 57.5 µM
Summary of the method: as §1

Row | SMILES | Potency | activity change, negative = cytotoxicity
16 | CCC(C)/C=C(C)/C=C/C1=CC2=C(Cl)C(=O)C(C)(OC(C)=O)C(=O)C2=CO1 (stereo not drawn) | inactive | –
17 | COC1CC(O[C@H]2CC[C@]3(C)C4CC[C@]5(C)[C@@H](C6=CC(=O)OC6)[C@@H](OC(C)=O)C[C@]5(O)C4CC[C@@H]3C2)OC(C)C1O (stereo partly drawn) | 3160 nM (active) | –
18 | C[C@H]1O[C@@H](O[C@H]2CC[C@]3(C=O)C4CC[C@]5(C)[C@@H](C6=CC(=O)OC6)CC[C@]5(O)[C@@H]4CC[C@]3(O)C2)C[C@@H](O)[C@@H]1O (stereo partly drawn) | 316 nM (active) | –
19 | COC1CC(O[C@H]2CC[C@@]3(C)C(CCC4C3CC[C@]3(C)[C@@H](C5=CC(=O)OC5)CC[C@]43O)C2)OC(C)C1O (stereo partly drawn) | 398 nM (active) | –
20 | CC(C)(C)[C@]1(O)C[C@@H]2OC(=O)C[C@@]23C(=O)O[C@@H]2OC(=O)[C@@H](O)[C@]213 | inactive | –
21 | C[C@H]1C/C=C/[C@H]2[C@@H]3O[C@]3(C)[C@@H](C)[C@H]3[C@H](Cc4ccccc4)NC(=O)[C@]32OC(=O)O/C=C/[C@@](C)(O)C1=O | inactive | –
22 | CNC(=O)c1cc(C#N)cc(C)c1NC(=O)c1cc(Br)nn1-c1ncccc1Cl | inactive | –
23 | OCc1nnc2n1-c1ccc(Cl)cc1C(c1ccccc1Cl)=NC2 | inactive | –
24 | CN[C@@H]1C[C@H]2O[C@@](C)([C@@H]1OC)n1c3ccccc3c3c4c(c5c6ccccc6n2c5c31)C(=O)NC4 | 316 nM (active) | –
25 | COC1CC(O[C@H]2CC[C@]3(C=O)C4CC[C@]5(C)[C@@H](C6=CC(=O)OC6)CC[C@]5(O)[C@@H]4CC[C@@H]3C2)OC(C)C1O[C@@H]1O[C@H](CO)[C@@H](O[C@@H]2O[C@H](CO)[C@@H](O)[C@H](O)[C@H]2O)[C@H](O)[C@H]1O (stereo partly drawn) | 1580 nM (active) | –
26 | CC[C@@H]1C[C@H]2CC[C@H](O2)[C@H](C)C(=O)O[C@@H](C)C[C@@H]2CC[C@@H](O2)[C@@H](C)C(=O)O[C@H](CC)C[C@H]2CC[C@H](O2)[C@H](C)C(=O)O[C@@H](C)C[C@@H]2CC[C@@H](O2)[C@@H](C)C(=O)O1 | 398 nM (active) | –
27 | CC(=O)O[C@@H]1[C@@H](O)[C@H]2O[C@@H]3C=C(C)[C@@H](O)C[C@]3(CO)[C@]1(C)[C@]21CO1 | 1410 nM (active) | –
28 | CO[C@H]1C[C@H](O[C@H]2CC[C@@]3(C)C(=CCC4C3CC[C@]3(C)[C@@H](C5=CC(=O)OC5)CC[C@]43O)C2)O[C@@H](C)[C@@H]1O[C@@H]1O[C@H](CO[C@@H]2O[C@H](CO)[C@@H](O)[C@H](O)[C@H]2O)[C@@H](O)[C@H](O)[C@H]1O (stereo partly drawn) | – | 5.84% [at 11.6 µM]
29 | C=C1[C@@H](C)[C@H]2[C@H](Cc3ccccc3)NC(=O)[C@]23[C@H](OC(C)=O)/C=C/[C@](C)(O)C(=O)[C@@H](C)C/C=C/[C@H]3[C@@H]1O | 1260 nM (active) | –
30 | c1cncc(OC[C@@H]2CCN2)c1 | inactive | –
31 | CC(=O)OC[C@]12C[C@H](OC(=O)CC(C)C)C(C)=C[C@H]1O[C@@H]1[C@H](O)C[C@@]2(C)[C@]12CO2 | 4470 nM (active) | –
32 | CNc1ccc2oc(C[C@H]3O[C@@]4(CC[C@H]3C)O[C@H](C(C)C(=O)c3ccc[nH]3)[C@H](C)C[C@H]4C)nc2c1C(=O)O (stereo partly drawn) | 12600 nM (active) | –

Row | SMILES | Potency | activity change, negative = cytotoxicity
33 | C[N@@+]1(CC2CC2)CC[C@]23c4c5ccc(O)c4O[C@H]2C(=O)CC[C@@]3(O)[C@H]1C5 | inactive | –
34 | COc1ccc2c3c([nH]c2c1)C(C=C(C)C)N1C(=O)C2CCCN2C(=O)C1C3 (stereo not drawn) | inactive | –
35 | CC(C)(NC(=O)[C@@H](N)Cc1ccc(O)cc1)C(=O)N[C@@H](Cc1cc2ccccc2[nH]1)C(=O)N[C@@H](Cc1ccccc1)C(=O)O (H-Y[Aib][Ala(indol-2-yl)]F-OH) | – | 2.67% [at 11.6 µM]
36 | C[C@]12CC[C@H](O)C[C@H]1CC[C@@H]1[C@@H]2[C@H](O)C(=O)[C@]2(C)[C@@H](c3ccc(=O)oc3)CC[C@]12O | 282 nM (active) | –
37 | CC[C@H]1C2CC3[C@@H]4N(C)c5ccccc5[C@]45C[C@@H]([C@H]2[C@H]5O)N3[C@@H]1O | inactive | –
38 | CC(=O)OC[C@]12C[C@H](OC(=O)CC(C)C)C(C)=C[C@H]1O[C@@H]1[C@H](O)[C@@H](OC(C)=O)[C@@]2(C)[C@@]12CO2 | 2510 nM (active) | –
39 | C=C(CO)C(=O)O[C@H]1CC(=C)[C@@H]2C[C@H](O)C(=C)[C@@H]2[C@H]2OC(=O)C(=C)[C@@H]21 | inactive | –
40 | CC1CCCC(=O)CCC/C=C/c2cc(O)cc(O)c2C(=O)O1 (stereo not drawn) | inactive | –
41 | O=C(OC[C@H]1O[C@@H](Oc2ccc(O)cc2CO)[C@H](O)[C@@H](O)[C@@H]1O)c1ccccc1 | inactive | –
42 | CC[C@@]1(O)C(=O)OCc2c1cc1n(c2=O)Cc2cc3c(OC)cccc3nc2-1 | 1120 nM (active) | –
43 | CC(=O)OC[C@]12C[C@H](O)C(C)=C[C@H]1O[C@@H]1[C@H](O)[C@@H](O)[C@@]2(C)[C@]12CO2 | 12600 nM (active) | –
44 | CC[C@H]1C[C@@H]2CC[C@@H](O2)[C@@H](C)C(=O)O[C@H](CC)C[C@H]2CC[C@H](O2)[C@H](C)C(=O)O[C@@H](C)C[C@@H]2CC[C@@H](O2)[C@@H](C)C(=O)O[C@H](CC)C[C@H]2CC[C@H](O2)[C@H](C)C(=O)O1 | 89.1 nM (active) | –
45 | CC(=O)OC[C@]12C[C@H](O)C(C)=C[C@H]1O[C@@H]1[C@H](O)[C@@H](OC(C)=O)[C@@]2(C)[C@]12CO2 | 12600 nM (active) | –
46 | CO[C@H]1[C@H](O)[C@H](O[C@H]2CC[C@]3(C=O)C4CC[C@]5(C)[C@H](C6=CC(=O)OC6)CC[C@]5(O)C4CC[C@@H]3C2)O[C@@H](C)[C@@H]1O (stereo partly drawn) | 282 nM (active) | –
47 | C[C@H]1O[C@@H](n2cnc3c(N)ncnc32)C[C@@H]1O | inactive | –
48 | CO[C@H]1[C@@H](O)[C@@H](C)O[C@@H](O[C@@H]2C=C3C(OC(C)=O)CC4(O)C(CC[C@]5(C)[C@@H](C6=CC(=O)OC6)CC[C@]45O)[C@@]3(C)CC2)[C@@H]1O (stereo partly drawn) | 2510 nM (active) | –
